The record followed here is PubChem BioAssay AID463173 (ICCB-Longwood Screening Facility, Harvard Medical School, 2010).

Among all 52,000 compounds or so, about 4,300 (8.3%) were called active. This is one part of a sample in which actives are shown more often than they occur. A number with no mark means an inactive call. Cut-off read from the data, not from the text of the source: active = survival mostly below about 52% (no sharp cut-off); inactive = mostly above about 56%.

This test concerns DeltatarO mutant. The test can be described thus: growth inhibition of S. aureus wild type versus tarO mutant, primary screen, teichoic acid synthesis inhibitors, RN4220, OD600 (AID 463173). Particulars: OD600, 18 h, stronger effect = lower value, screened at 18.75 µg/mL (by protocol).
Consider `COc1cc(C2CC(=O)N(c3ccccc3)C3=C2C(=O)OC3)cc(OC)c1OC` (stereo not given), for which the survival is 72%.

As for `O=C(Nc1ccc(Cl)cc1Cl)c1cc(S(=O)(=O)N2CCCCCC2)ccc1F`, the survival was 76%.

Turning to `COc1ccc(Cn2ccc3nc(C)c(C(=O)NCc4ccc(C)cc4)cc3c2=O)cc1`, the survival was 60%.

For the compound `O=C(c1ccccc1)n1nc(-c2ccccc2)nc1NCc1ccc(F)cc1`, the survival is 12% (active).

`COc1cccc(COC(=O)c2ccc(-c3nnn(Cc4ccccc4)n3)cc2)c1`: the survival was 126%.

`O=C1N(CN2CCCCC2)c2ccccc2C12OCCCCO2`: the survival is 94%.

As for `CN(C)c1ccc(CNC(=O)c2ccc3nc(CCc4ccccc4)oc3c2)cc1`, the survival is 93%.

`Cc1ccc(NC(=O)Cn2c(=O)nc(-c3ccccc3F)c3cc(Cl)ccc32)c(Br)c1`: the survival was 79%.

Regarding `CCOc1ccccc1C(=O)Nc1ccccc1`, the survival is 65%.

On to `CCOc1ccc(S(=O)(=O)Nc2nc3ccccc3nc2Nc2ccc(OC)cc2)cc1`, for which the survival was 68%.

For `O=C(CC1(O)C(=O)N(Cc2ccccc2)c2ccc(Br)cc21)c1ccccc1` (stereo not given), the survival is 99%.

With `Cc1ccc(C=C2C(=O)N(C)C(=O)N(C)C2=O)cc1`, the survival is 82%.

For `COc1ccccc1CCNC(=O)C(=O)NCC(c1cccs1)S(=O)(=O)c1ccccc1` (stereo not given), the survival was 82%.

For `O=C(CSc1nc(-c2ccc(F)cc2)cc(C(F)(F)F)n1)NCc1ccccc1`, the survival was 62%.

In the case of `CCC(=O)n1nc(-c2cccnc2)nc1NCc1ccc(F)cc1`, the survival was 88%.

In the case of `CCOc1ccc(OCC)c(NC(=O)c2cc(-c3cccs3)nc3ccccc23)c1`, the survival was 85%.

With `COc1cccc2c1Oc1nc(-c3ccccc3)nc(SCC(=O)Nc3ccccc3)c1C2`, the survival is 81%.

As for `CCOC(=O)c1ccccc1NC(=O)Cc1c(C(=O)O)c(C)cn1C`, the survival was 17% (active).

For the compound `CCc1ccc(-c2nn(CC(=O)NC3CCCCC3)c3c2cnc2ccc(OC)cc23)cc1`, the survival was 98%.

Consider `CCc1ccc(NC(=O)Cn2c(=O)n(-c3cc(OC)c(OC)c(OC)c3)c(=O)c3ccccc32)cc1`, for which the survival was 72%.

Regarding `Cc1cccc(CSc2ncc(Cl)c(C(=O)Nc3nc4ccc(F)cc4s3)n2)c1`, the survival is 33% (active).

`COc1ccccc1C1C=C(c2ccc(Cl)cc2)Nc2nc(-c3ccc(Cl)cc3)nn21` (stereo not given): the survival was 59%.

Regarding `CCOC(=O)c1ccc(CN(Cc2ccccc2C)S(=O)(=O)c2ccc(C(C)(C)C)cc2)cc1`, the survival was 83%.

In the case of `CCOc1ccc(CN2CCN(S(=O)(=O)c3ccc(Cl)cc3)CC2)cc1`, the survival was 27% (active).

Turning to `COc1cc(NC(=O)c2nc3ccccc3nc2N2CCCCC2)cc(OC)c1OC`, the survival is 87%.

`CCOC(=O)c1c(-c2ccc(OC)cc2)oc2ccc(OCc3ccc(F)cc3F)cc12`: the survival was 38% (active).

On to `O=C(Oc1cccc(-n2cnnn2)c1)C1CCCCC1`, for which the survival was 94%.

Regarding `Cc1cccc(CNC(=O)c2ccc3oc(=O)n(Cc4ccccc4)c3c2)c1`, the survival is 76%.

Regarding `O=C(CSc1nc(-c2ccc(F)cc2)[nH]c1-c1ccc(F)cc1)Nc1ccc2c(c1)OCCO2`, the survival is 76%.

For `CCN1C2OC(C3OC4C(O3)N(CC)S(=O)(=O)N4CC)OC2N(CC)S1(=O)=O` (stereo not given), the survival was 73%.

For `Cc1ccc(CCNC(=O)CCn2nc(-c3ccc(C)cc3)ccc2=O)cc1`, the survival was 94%.

As to `Cc1ccc(Cl)cc1NC(=O)Cn1c(=O)n(CCC(=O)NCc2ccc3c(c2)OCO3)c(=O)c2sccc21`, the survival was 79% (active).

As for `CCN1C(=O)C2(c3ccccc31)c1c(oc3ccc(C)cc3c1=O)C(=O)N2CCCOC(C)C` (stereo not given), the survival was 49%.

As for `Cc1cccc(C)c1Nc1c(-c2ccccc2F)nc2cccc(C)n12`, the survival is 6% (active).

`O=C(Cn1cc(SCc2ccc(Br)cc2)c2ccccc21)N1CCCCC1`: the survival was 80%.

On to `Cc1ccc(O)c(CNc2cccc3cccnc23)c1`, for which the survival was 79%.

For `COc1cc(CN(C(=O)c2ccc(C)cc2)c2ccccn2)cc(OC)c1OC`, the survival is 78%.

In the case of `CCn1cc2nc(SCC(=O)Nc3ccc(C)cc3)n(Cc3ccc(C)cc3)c(=O)c2n1`, the survival is 69%.

As to `CC(=O)c1ccc(NC(=O)C2CCCN(S(=O)(=O)c3cn(C)cn3)C2)cc1` (stereo not given), the survival was 94%.

`Cc1ccc(CNC(=O)CCCc2nnc3n(CC(C)C)c(=O)c4sccc4n23)cc1`: the survival was 101%.

`COc1ccccc1CNC(=O)CCS(=O)(=O)c1ccc2c(c1)CC(C)N2C(=O)C1CC1` (stereo not given): the survival was 8% (active).

Turning to `Cc1ccc(C2C=C(c3ccccc3)Nc3nc(NS(C)(=O)=O)nn32)cc1` (stereo not given), the survival was 67%.

`CCN(C(=O)C1CCN(S(=O)(=O)c2ccc3c(c2)CCCN3C(C)=O)CC1)c1cccc(C)c1`: the survival is 88%.

Regarding `Cc1ccc(CCNC(c2ccc(F)cc2)c2nnc(-c3ccccc3Cl)o2)cc1` (stereo not given), the survival was -8% (active).

For the compound `CCN(CC)S(=O)(=O)c1ccc2oc(C(=O)N(C)Cc3ccccc3)c(C)c2c1`, the survival is 40% (active).

For the compound `COC(=O)C(C)Sc1nc2c([nH]c3ccccc32)c(=O)n1-c1ccc(OC)cc1` (stereo not given), the survival is 64%.

As to `Cc1oc2ncn(C)c(=O)c2c1C(=O)NCc1ccc(Cl)cc1`, the survival is 84%.

Turning to `CCOc1cc(C2c3c(-c4cc(C)ccc4O)n[nH]c3C(=O)N2CCCOC(C)C)ccc1O` (stereo not given), the survival was 90%.

For the compound `Cc1ccccc1C(=O)NCC(c1cccnc1)N1CCc2ccccc21` (stereo not given), the survival is 44% (active).

As to `Cc1ccc(NC(=O)Cn2cc3c(n2)CCCCC3)cc1`, the survival is 77%.

Turning to `CCCCN(Cc1cc2cc(C)ccc2[nH]c1=O)C(=O)c1cccc(Cl)c1`, the survival was 72%.

For `Cc1c(CN(C)C(=O)c2cc(-c3ccccc3)nc3ccc(Br)cc23)cnn1C`, the survival was 30% (active).

For `Cc1ccccc1NC(=O)c1c(C)oc2ccc(O)c(CN3CCCC(C)C3)c12` (stereo not given), the survival was 108%.

With `CCOC(=O)c1c(C)oc2ncnc(Nc3ccc(OC)cc3OC)c12`, the survival was 97%.

In the case of `O=S1(=O)c2ccccc2N(Cc2ccc(Cl)cc2)c2ccccc21`, the survival is 131%.

On to `N#Cc1cnc(SCc2ccccc2)nc1N`, for which the survival is 39% (active).

Consider `Cc1cc(C)cc(Nc2ncnc3onc(-c4ccc(F)cc4)c23)c1`, for which the survival is 84%.

In the case of `COc1ccc(CCNC(=O)c2ccc3c(c2)N(Cc2ccc(F)cc2)C(=O)c2ccccc2S3(=O)=O)cc1OC`, the survival is 104%.

For the compound `Cc1cccc(Cn2ccn(Cc3ccc(Cl)cc3)c(=O)c2=O)c1`, the survival is 121%.

On to `CCOc1ccccc1CNC(=O)c1cccn1-c1nnc(N2CCCC2)s1`, for which the survival is 102%.

Turning to `CCOC(=O)c1cc2c(=O)n3ccccc3nc2n(CC2CCCO2)c1=NC(=O)c1ccccc1OCC` (stereo not given), the survival is 51%.

For the compound `CCOc1ccccc1NC(=O)CCCc1nc(-c2ccccc2Cl)no1`, the survival is 38% (active).

Regarding `COc1cc(OC)cc(C(=O)NCC(c2cccs2)S(=O)(=O)c2ccc(F)c(C)c2)c1` (stereo not given), the survival was 100%.

Take `COc1ccc(-c2noc(CN(C(C)C)S(=O)(=O)c3ccc(Br)cc3)n2)cc1`: the survival is 44% (active).

Turning to `O=C(O)c1ccc(NC(=O)c2ccc(Cl)c(S(=O)(=O)N3CCCCCC3)c2)cc1`, the survival was 131%.

With `CCOC(=O)c1c(C)oc2c1cc(NS(=O)(=O)c1ccc(C)cc1)c1ccccc12`, the survival was 56%.

Turning to `COc1ccc(N(Cc2cccs2)C(=O)COc2ccc(C(C)C)cc2)cc1`, the survival is 80%.

Consider `Cc1cccc(-n2c(C)nc3cc(C(=O)NCCC4=CCCCC4)ccc32)c1`, for which the survival is 71%.

`Cc1ccc(NC(=O)CCC(=O)N2Cc3ccccc3Oc3ncccc32)c(C)c1`: the survival was 99%.

As to `O=c1oc2ccc3ccccc3c2cc1-c1nnc(Nc2cccc(C(F)(F)F)c2)s1`, the survival was 81%.

Regarding `CCCCN(C(=O)c1cccc(S(=O)(=O)N2CCCCC2)c1)C1CCS(=O)(=O)C1` (stereo not given), the survival is 117%.

Turning to `O=c1oc2c3c(ccc2c2ccccc12)OCN(Cc1ccccc1Cl)C3`, the survival is 68%.

As for `O=C(C1CCN(S(=O)(=O)c2ccc(Br)s2)CC1)N1CCN(c2cccc(Cl)c2)CC1`, the survival was 76%.

Consider `Clc1ccc(CNc2cc(-c3ccccc3)nc3nncn23)cc1`, for which the survival was 50%.

`Cc1nc2c(C(=O)NCc3ccccc3Cl)c[nH]n2c(=O)c1Cc1cccc(Cl)c1`: the survival was -16% (active).

As for `Cc1cccc(NC(=O)CN2c3ccccc3S(=O)(=O)c3ccccc32)c1C`, the survival is 0% (active).

Consider `COc1cc2ccccc2cc1C(=O)Nc1ccc2oc(-c3ccc(Cl)cc3)nc2c1`, for which the survival was 59%.

As to `O=C1CCCc2cc(S(=O)(=O)N3CCCC(C(=O)Nc4ccc(F)c(Cl)c4)C3)ccc2N1` (stereo not given), the survival was 70%.

Take `CC(C)OCCCNC(=O)c1c2c(nc3ccccc13)C(=O)N(C1CCCCC1)C2`: the survival is 25% (active).

As for `Cc1ccc(CNC(=O)c2cc3sccc3n2Cc2ccc(F)cc2)cc1`, the survival is 83%.

For the compound `Cc1cccc(Nc2nc(-c3ccccc3)c3cc(C)ccc3n2)c1`, the survival was 3% (active).

`CCc1ccc(S(=O)(=O)c2nnn3c2nc(NCCNC(C)=O)c2cc(Cl)ccc23)cc1`: the survival is 74%.

In the case of `CCN(C(=O)c1ccc(C(=O)N(CC)c2ccccc2C)cc1)c1ccccc1C`, the survival was 68%.

Consider `O=C1c2ccccc2C(=O)N1c1ncn[nH]1`, for which the survival was 94%.

As to `COc1cccc(NC(=O)CSc2nc3ccccc3n2C)c1`, the survival was 37% (active).

In the case of `Cc1cc(NC(=O)COc2ccccc2)cc(-c2nc3ccccc3o2)c1O`, the survival was 94%.

As for `COc1ccccc1-c1nc2cc(NC(=O)c3ccccc3Cl)ccc2o1`, the survival was 61%.

On to `CCCc1cc(=O)oc2cc(C)c3c(-c4cccc(OC)c4)coc3c12`, for which the survival is 67%.

Turning to `N#C/C(=C/c1ccc(N2CCCCC2)o1)C(=O)NCCc1c[nH]c2ccccc12`, the survival was 76%.

As for `COc1ccc2oc(=O)cc(CN3CCN(C(=O)c4ccccc4Br)CC3)c2c1`, the survival was 44% (active).

As to `Cc1ccc(C)c(CSc2nc3ccncc3n2Cc2nc(-c3ccccc3Cl)oc2C)c1`, the survival was 71%.

Turning to `COc1ccc(NC(=O)NC2COc3ccccc3C2)cc1Cl` (stereo not given), the survival is 57%.

For `CCn1c(=O)n(CC)c2cc(N3CCCCC3)c(NC(=O)Nc3ccccc3C(F)(F)F)cc21`, the survival is 101%.

For `COc1ccc(Cl)cc1NC(=O)c1sc2nc3n(c(=O)c2c1C)CCC3`, the survival is 76%.

In the case of `COC(=O)c1ccc(Cl)cc1NC(=O)N1CCCn2nc(C)cc21`, the survival was 94%.
